Assay outcomes from PubChem BioAssay.
GPR7 antag = human neuropeptides B/W receptor 1 antagonism | P48145 | GPR7-expressing cells, fluorescence antagonist assay | inhibition, % at 4.4 µM | 290,000 compounds, 1.1% hits | AID 1861; in the data active = inhibition above about 16%, passing the limit was not always enough;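 also: cells stimulated with the agonist NPW; 0% = agonist with vehicle and 100% = vehicle without agonist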
Target sequence (P48145 whole entry, looked up): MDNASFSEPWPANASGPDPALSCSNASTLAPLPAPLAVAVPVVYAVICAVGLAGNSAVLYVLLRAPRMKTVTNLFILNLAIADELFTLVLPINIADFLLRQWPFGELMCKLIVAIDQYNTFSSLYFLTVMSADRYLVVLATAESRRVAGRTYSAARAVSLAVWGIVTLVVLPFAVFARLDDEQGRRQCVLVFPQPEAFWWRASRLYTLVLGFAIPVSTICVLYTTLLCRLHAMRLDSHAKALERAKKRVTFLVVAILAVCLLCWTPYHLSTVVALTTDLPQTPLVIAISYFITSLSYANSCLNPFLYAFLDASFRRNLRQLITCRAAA
VLA-4 inh = inhibition in a human VLA-4 binding assay; AID 2557; 330,000 compounds, 0.2% hits; VLA-4 expressing cells, ligand binding flow cytometry; P13612; inhibition, % (about 7 µM as worked out from the volumes in the protocol); in the data active = inhibition above about 50%
GASC-1 inh = blocks human GASC-1 demethylase activity; GST-JMJD2C(1-420) H3K9me3 demethylation, DELFIA europium; Q9H3R0; inhibition, % at 2.35 µM; 330,000 compounds, 0.069% hits; AID 2099;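 active = more than half of a compound's replicate wells show inhibition beyond 50%, single wells judged on their own value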;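 also: signal counts dimethyl H3K9 product captured on neutravidin plate; 0% = median of DMSO wells and 100% = 0.3 times that DMSO median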
Target sequence (Q9H3R0 1-420 limits assumed): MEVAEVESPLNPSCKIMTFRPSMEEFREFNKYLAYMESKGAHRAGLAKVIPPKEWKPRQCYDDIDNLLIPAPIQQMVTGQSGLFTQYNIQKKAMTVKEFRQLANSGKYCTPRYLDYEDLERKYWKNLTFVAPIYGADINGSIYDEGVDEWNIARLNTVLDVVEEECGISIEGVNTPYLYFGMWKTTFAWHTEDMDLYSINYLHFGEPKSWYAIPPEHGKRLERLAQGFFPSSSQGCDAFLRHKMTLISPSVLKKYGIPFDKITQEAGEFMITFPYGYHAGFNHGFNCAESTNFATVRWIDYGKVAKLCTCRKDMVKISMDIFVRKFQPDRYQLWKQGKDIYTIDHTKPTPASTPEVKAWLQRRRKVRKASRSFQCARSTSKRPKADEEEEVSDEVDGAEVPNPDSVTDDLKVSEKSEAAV
p-CIP stab down = compounds decreasing mouse p/CIP protein stability | F442A p/CIP-EGFP cells, EGFP fluorescence, 16 h | decrease of EGFP signal, % at 10 µM | 290,000 compounds, 0.01% hits | AID 1984;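 active = EGFP signal decrease of at least 30% at 10 µM or well 3 SD below plate mean, unless failing retest; inactive = the rest, including hits failing retest or dose response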
VLA-4 allo CP = confirmation of allosteric modulators of human VLA-4 integrin; AID 2813; shares compounds with VLA-4 inh; U937 cells, HUTS-21 LIBS mAb binding, flow cytometry; LDV ligand present at threefold Kd; inhibition, % at 6.7 µM; 1,300 compounds, 2% hits; in the data active = inhibition above about 40%;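 also: 0% = ligand without compound and 100% = no ligand background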
Starred values were filed as active, the others as inactive; i = inactive; nt = not tested or not shown; ! = repeats disagree. Compounds with a hit are over-represented: about 1.2% of the library has one in this group of screens.

SMILES | GPR7 antag | VLA-4 inh | GASC-1 inh | p-CIP stab down | VLA-4 allo CP
COc1ccccc1OCC(O)CN1CCN(CC(=O)Nc2c(C)cccc2C)CC1 (stereo not drawn) | nt | 50.7*! | -0.8 | nt | -51.2
COc1ccccc1-c1sc2ccccc2c1-c1ccc(OCCN2CCOCC2)cc1 | nt | nt | nt | nt | 0.0
COC(=O)c1cc(CNC(=O)C(C)NS(=O)(=O)c2ccc(C)c(C)c2)ccc1OC (stereo not drawn) | -4.0 | 2.7 | 1.9 | 1.9 | -0.2
CCN(CC)C(=O)NCc1c(C)cc(C)cc1C | -2.3 | -1.9 | -19.8 | -6.2 | nt
CC1CCN(c2nc3ccc(C(=O)NCCCN4CCCCC4C)cc3s2)CC1 (stereo not drawn) | -7.0 | 0.6 | -23.8 | 4.2 | 3.1
COC(=O)c1sc2nc(N3CCCCC3)c3c(c2c1N)CCCC3 | -1.7 | 89.8* | 5.2 | -8.4 | 0.0
CCn1cc(C(=O)NC(C)C23CC4CC(CC(C4)C2)C3)cn1 (stereo not drawn) | 3.1 | 14.2 | -2.9 | 3.5 | nt
CCN(CC)c1ccc(/C=C(\C#N)C(N)=O)cc1 | -8.6 | nt | nt | -2.3 | -1.6
COCCN(CC(=O)Nc1cccc(C)c1C)C(=O)c1oc2c(Cl)cccc2c1C | nt | -21.3 | 0.3 | nt | nt
Cc1onc(-c2ccccc2)c1C(=O)Nc1nnc(C(C)C)s1 | -8.9 | 20.1 | -4.1 | -9.9 | nt
O=C(NC1CCCC1)c1cccc(NC(=O)c2ccco2)c1 | -0.7 | 49.7* | 4.4 | -1.5 | 11.8
O=C(Cn1nc(-c2ccccc2)ccc1=O)NCC1COCCO1 (stereo not drawn) | -5.3 | 4.7 | 7.0 | -12.0 | nt
OCC1(CCOc2ccccc2)CCN(Cc2ccccc2C(F)(F)F)CC1 | -8.9 | 7.8 | -3.3 | -11.6 | nt
Cc1ccc(-c2nn3c(C)nnc3c3ccccc23)cc1S(=O)(=O)NCCN1CCOCC1 | -7.1 | 0.0 | 9.1 | -7.8 | -10.4
Cc1ccc(/C=C/S(=O)(=O)NCCC(=O)NCc2ccc(F)cc2)cc1 | nt | 4.7 | -1.6 | nt | nt
CCC(=O)Nc1ccc2ccccc2c1 | -3.7 | 45.4 | -1.3 | 8.0 | 3.7
CC1(C)NC(=O)N(CC(O)CN2C(=O)NC(C)(C)C2=O)C1=O | 8.4 | -18.7 | 11.4 | -0.7 | nt
COc1ccc(C2NC(=S)NC(O)(C(F)(F)F)C2C(=O)c2cccs2)cc1 (stereo not drawn) | -4.9 | 4.4 | 8.2 | -8.2 | nt
COc1cc(NC(=O)c2cc(S(=O)(=O)N3CCCCC3)ccc2N2CCOCC2)cc(OC)c1 | nt | 0.0 | -5.7 | nt | 2.6
O=C(CCS(=O)(=O)c1cccc2nonc12)NCc1ccc(Cl)cc1 | -7.4 | 11.2 | -2.8 | -1.7 | nt
COc1ccccc1NNC(=O)C(O)(c1ccccc1)c1ccccc1 | -7.3 | 22.4 | -7.2 | -9.8 | nt
COc1ccc(OCC(=O)NCCCCCCNC(=O)COc2ccc(OC)cc2)cc1 | -0.8 | -18.7 | 0.8 | 6.8 | nt
CCOc1ccc(C(=O)c2cc([N+](=O)[O-])ccc2N2CCOCC2)cc1 | 17.8 | 50.8* | -16.7 | 0.7 | 49.0*
COc1ccc2sc(-c3ccccc3OC)c(-c3ccc(OCCN4CCOCC4)cc3)c2c1 | nt | nt | nt | nt | 1.6
N#CN1CCC(NS(=O)(=O)c2ccc(C(F)(F)F)cc2)CC1 | nt | -3.4 | nt | nt | nt
SMILES | GPR7 antag | VLA-4 inh | GASC-1 inh | p-CIP stab down | VLA-4 allo CP
CCN(C[C@H]1N[C@@](Cc2ccccc2)(C(=O)OC)[C@H]2C(=O)N(Cc3ccccc3)C(=O)[C@@H]12)C(=O)c1ccccc1 | nt | 49.9* | -0.1 | nt | 4.4
CC(=O)Nc1ccc(NC(=O)c2cc(S(=O)(=O)N3CCCCC3)ccc2N2CCOCC2)cc1 | nt | nt | nt | nt | 2.4
COc1ccc(C(CCNCc2ccc(N(C)C)cc2)c2ccccc2)cc1 (stereo not drawn) | 30.2 | 14.8 | -11.9 | -19.3 | nt
COc1c(C)cccc1C(=O)Nc1cc(-c2nn3c(C)nnc3s2)ccc1C | -5.5 | 14.7 | -10.5 | nt | nt
COC(=O)[C@]1(Cc2ccccc2)N[C@H](CN(C)C(=O)Nc2ccc(F)cc2)[C@@H]2C(=O)N(Cc3ccccc3)C(=O)[C@@H]21 | nt | 0.9 | 6.4 | nt | 2.0
CCOC(=O)C1(S(=O)(=O)c2ccccc2)CCN(Cc2ccc(Cl)cc2)CC1 | -4.6 | 74.3* | -0.4 | -3.2 | -1.4
Cc1cc([N+](=O)[O-])nn1CC(=O)NCc1nc2ccccc2[nH]1 | 3.7 | 4.8 | 2.3 | 2.3 | nt
Cn1c(Sc2nc3ccccc3n2C)nc2ccccc21 | 1.4 | 68.1* | -8.1 | -6.9 | 5.7
O=C(CC1SCCNC1=O)Nc1ccccc1Cl (stereo not drawn) | -4.6 | 58.9* | 15.8 | 2.4 | 2.4
Cc1cc(C)n(CCN(C)C(=O)C2CCC(=O)N(CCc3cccc(F)c3)C2)n1 (stereo not drawn) | -14.7 | -95.6 | -10.9 | -13.2 | nt
Cc1cc(=O)[nH]c(-n2nc(C)cc2C)n1 | -15.7 | 93.6* | -0.4 | -9.4 | 15.0
CCn1ccnc1CN(C)Cc1cn(C)nc1-c1ccccc1F | -4.0 | 42.8 | -10.8 | -10.7 | -3.6
CCCCOc1ccc(C(=O)OCC(=O)N2CCCCCC2)cc1 | nt | 9.9 | 3.9 | nt | 3.1
C/C(=C/CCC(C)(O)C1CC[C@@]2(C)[C@@H]3CC=C4[C@@H](CC[C@H](O[C@H]5O[C@@H](CO)[C@H](O)[C@@H](O)[C@@H]5O)C4(C)C)[C@]3(C)C(=O)C[C@]12C)CO[C@@H]1O[C@H](CO)[C@@H](O)[C@H](O)[C@H]1O (stereo partly drawn) | nt | 4.2 | 3.7 | nt | nt
CCCCC[C@@H]1C=C(C(=O)O)[C@H](c2cccc(C)c2)N1S(=O)(=O)c1ccc(C)cc1 | nt | 21.9 | 8.8 | nt | 0.6
Nc1ccc(NS(=O)(=O)c2ccccc2)cc1 | -7.8 | -7.0 | 3.0 | 1.5 | 10.9
COC(=O)c1cc(-c2ccc(C)o2)nc2ccccc12 | -5.5 | 41.1 | 1.6 | -8.5 | -27.3
CCOC(=O)c1c(-c2ccccc2)csc1NC(=O)CCN1C(=O)c2ccccc2C1=O | -10.3 | 43.5 | -5.4 | -8.6 | 8.6
COc1cc(/C=C/C(=O)OCC(=O)Nc2c(C)n(C)n(-c3ccccc3)c2=O)ccc1OCC#N | -3.8 | 60.5* | -0.3 | -6.9 | -0.1
O=C(O)c1ccc(Cl)c(NC(=S)NC(=O)c2ccccc2[N+](=O)[O-])c1 | -11.2 | 2.8 | 3.1 | 5.7 | nt
O=C(Nc1ccc2c(c1)C(=O)N(c1ccccc1)C2=O)c1cccs1 | -7.6 | 50.3* | -13.1 | -12.0 | 0.0
COc1ccc(S(=O)(=O)N(CC(=O)O)c2ccccn2)cc1 | -2.1 | 12.3 | 3.5 | -4.0 | nt
CC12CCC(=O)C=C1CCC1C2C(O)CC2(C)C1CCC2(O)C(=O)CO (stereo not drawn) | -15.2 | 6.1 | 2.6 | -8.5 | -184.1
O=C(NCC1(c2ccccc2)CCCC1)C(=O)N1CCOCC1 | -2.7 | 4.6 | 4.0 | -3.3 | nt
CCc1ccccc1NC(=O)C1NC(=O)CC1c1ccccc1 (stereo not drawn) | -8.6 | 56.0* | 5.1 | -8.6 | 3.7
Cc1cc(NC(=O)Nc2ccccc2F)ccc1Br | 1.7 | 65.7* | 5.3 | -8.8 | 4.0
C[N+](C)(C)CCCNC(=O)c1ccc(/C=N/O)nc1 | -16.1 | -10.4 | 7.2 | -2.2 | nt
CC1CCCC(C)N1CCCNC(=O)c1ccc2nc(N3CCOCC3)sc2c1 (stereo not drawn) | -12.8 | 2.8 | 8.2 | -18.6 | 1.8
O=C1Nc2ccc(F)cc2C12OCCO2 | 2.3 | 50.7* | 2.1 | 13.5 | -0.2
S=c1[nH]nc(-c2ccncc2)n1Cc1ccccc1 | -0.4 | 7.8 | -10.7 | -9.0 | nt
